# Results taken from PubChem BioAssay AID1851 (National Center for Advancing Translational Sciences (NCATS), 2009).
# Hit rate of the full screen: of about 16,000 compounds, about 4,000 (25%) were called active. About 26% were inconclusive and are not listed. A selection follows. Values without a mark were called inactive. The call rests on the fitted dose curve; in most records, active means well fitted curve in the direction sought with a large enough effect; inconclusive means small, poorly fitted or top-dose-only effect, or effect the other way; inactive means no such curve, though single readings can be large or run the other way.
# Biological target: Cytochrome P450 2C9 (Homo sapiens) (UniProt P11712)
# Sequence (P11712 whole entry, looked up): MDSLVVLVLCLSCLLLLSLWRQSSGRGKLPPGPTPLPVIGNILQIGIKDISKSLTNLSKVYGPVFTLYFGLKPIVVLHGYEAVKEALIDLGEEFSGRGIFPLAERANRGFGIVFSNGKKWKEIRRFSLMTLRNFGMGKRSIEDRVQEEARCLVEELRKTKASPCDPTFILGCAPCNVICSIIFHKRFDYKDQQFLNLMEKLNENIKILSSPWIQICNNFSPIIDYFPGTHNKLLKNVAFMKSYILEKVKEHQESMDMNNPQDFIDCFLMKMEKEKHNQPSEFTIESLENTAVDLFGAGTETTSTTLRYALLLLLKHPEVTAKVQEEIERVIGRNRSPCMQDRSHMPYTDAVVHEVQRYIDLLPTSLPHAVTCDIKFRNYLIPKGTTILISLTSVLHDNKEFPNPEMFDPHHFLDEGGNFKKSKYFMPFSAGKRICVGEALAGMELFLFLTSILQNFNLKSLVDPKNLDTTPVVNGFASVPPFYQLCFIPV
# Assay: Cytochrome panel assay with activity outcomes
# Settings: recombinant CYP, pro-luciferin dealkylation, luminescence, p450-cyp2c9; series mostly up to 57.1 µM
# On the % scale 0 is the no-effect control and ±100 the full control effect.
Structure (SMILES),"activity, negative = inhibition",AC50
COc1ccc(C(=O)Nc2cccc3c2C(=O)NC3=O)cc1S(=O)(=O)N1CCOCC1,–,inactive
CCOC(=O)Nc1ccc(C(=O)NCC2CCCO2)cc1 (configuration not stated),–,inactive
CC(SCc1cn2cc(Cl)ccc2n1)C(=O)O (configuration not stated),–,inactive
Cc1ccc(C)c(S(=O)(=O)N2CCC(c3nc4c(nnn4Cc4ccc(F)cc4)c(=O)[nH]3)CC2)c1,–,1.58 µM (active)
FC(F)(F)c1nc(N2CCCC2)ncc1-c1nnnn1-c1ccccc1,–,6.31 µM (active)
O=C(O)CCC(=O)c1ccc2ccc3cccc4ccc1c2c34,4.8% [at 11.4 µM],–
Cc1nonc1NC(=O)OCCN1CCOC1=O,–,inactive
Cc1sc2ncn(CC(=O)NCCCC(=O)N3CCN(c4ncccn4)CC3)c(=O)c2c1C,–,11.2 µM (active)
Cc1cc(Cc2c(C)c(C)c(Cc3cc(C)cc(C(C)(C)C)c3O)c(C)c2C)c(O)c(C(C)(C)C)c1,9.35% [at 11.4 µM],–
Cc1cc(C2CCCCC2)n(O)c(=O)c1,–,inactive
c1ccc2c(c1)c1ccccc1n2Cn1c2ccccc2c2ccccc21,-11.7% [at 11.4 µM],–
Cc1n[nH]c(=O)[nH]c1=O,–,inactive
Cc1cccc2c(SCC(=O)NCC3CCCO3)nc(-c3ccc(F)cc3)nc12 (configuration not stated),–,3.98 µM (active)
CCOC(=O)c1sc2c(c1C)c(=O)c(C(=O)OCC)cn2CC,–,inactive
C[C@@H](CN(C)C)CN1c2ccccc2CCc2ccccc21,–,inactive
CCCCOC(=O)NS(=O)(=O)c1sc(CC(C)C)cc1-c1ccc(Cn2c(CC)nc3c(C)cc(C)nc32)cc1,–,12.6 µM (active)
CNc1ncnc2ccc(-c3ccccc3CN(C)C)cc12,-7.28% [at 2.29 µM],–
CC(=O)C[C@H](O)[C@@H](NC(=O)OC(C)(C)C)C(C)C,-4.41% [at 11.4 µM],–
Cc1ccc(OC[C@H](O)[C@H](C)NC(C)C)c2c1CCC2,–,inactive
Cc1cccc(C(=O)NNC(=O)C(=O)NC(C)(C)C)c1,–,inactive
Cc1noc(C)c1C(=O)N1CCC2(CCCN(c3ccccc3)C2)CC1,–,inactive
NS(=O)(=O)c1ccc(N=C2C(=O)Nc3ccccc32)cc1,0.554% [at 11.4 µM],–
O=C(Cc1ccc(Cl)cc1)Nc1cccc(-c2nnc(-c3ccco3)o2)c1,–,0.178 µM (active)
N#CCCn1c(=O)c(CCc2ccccc2)nc2cnc(Oc3ccccc3)nc21,–,7.94 µM (active)
CC(C)CN1CC[C@@]2(CCCN(C(=O)c3csnn3)C2)C1,–,inactive
O=C(Nc1ccc(Cl)cc1)OCCn1nnnc1C(c1ccccc1Cl)N1CCOCC1 (configuration not stated),–,4.47 µM (active)
COc1ccc(N2C(=O)CC(S/C(N)=N/N=C(\C)c3cccs3)C2=O)cc1 (configuration not stated),–,3.98 µM (active)
